Results on 49 molecules are retold here after PubChem BioAssay AID1851 (National Center for Advancing Translational Sciences (NCATS), 2009).

“And” between values parts separate entries of the source, which are not always exact repeats. Equal values may be shown once. Hit rate of the full screen: of about 16,000 compounds, about 5,800 (36%) were called active. Inconclusive results (about 23%) are left out. Some of the results follow. Unmarked numbers belong to inactive results. Calls follow the shape of the dose curve; as a rule, active = well fitted curve in the direction sought with a large enough effect; inconclusive = small, poorly fitted or top-dose-only effect, or effect the other way; inactive = no such curve, though single readings can be large or run the other way.

Broadly, the AC50 is the concentration at which the activity in the assay is half-maximal.
% is scaled to controls: 0 for no effect and ±100 for the full control effect.

The target of this assay is Cytochrome P450 2C19 (Homo sapiens) (UniProt P33261). The assay is described as follows: Cytochrome panel assay with activity outcomes. The settings on record: recombinant CYP, pro-luciferin dealkylation, luminescence, p450-cyp2c19; series mostly up to 57.1 µM; activity, negative = inhibition: at the top concentration.
Cytochrome P450 2C19 (Homo sapiens), sequence (P33261 whole entry, looked up): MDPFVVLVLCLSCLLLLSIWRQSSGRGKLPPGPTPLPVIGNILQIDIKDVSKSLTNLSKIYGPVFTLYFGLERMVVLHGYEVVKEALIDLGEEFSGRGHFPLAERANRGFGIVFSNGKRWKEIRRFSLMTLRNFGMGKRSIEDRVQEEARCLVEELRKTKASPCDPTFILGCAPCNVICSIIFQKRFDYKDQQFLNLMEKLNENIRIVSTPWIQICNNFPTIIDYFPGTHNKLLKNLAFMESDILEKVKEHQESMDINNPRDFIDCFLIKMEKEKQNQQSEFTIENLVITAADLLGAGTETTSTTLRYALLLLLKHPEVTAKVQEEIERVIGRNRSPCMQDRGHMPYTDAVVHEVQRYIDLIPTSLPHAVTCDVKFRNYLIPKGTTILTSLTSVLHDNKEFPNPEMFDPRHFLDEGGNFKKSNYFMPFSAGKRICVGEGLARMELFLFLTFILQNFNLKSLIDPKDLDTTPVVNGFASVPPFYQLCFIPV
With `c1ccc(C(c2ccccc2)N2CCC3(CCNCC3)CC2)cc1`, the AC50 was 3.98 µM (active).
The same measure, in the same setting: as for `O=C(Nc1cccc2ccccc12)c1cn(-c2ccccc2)nc1-c1cccs1`, the figure is 6.31 µM (active).
`Cc1ccc(C(CC(=O)c2ccco2)SCCO)cc1` (centres undefined): the concentration at half-maximal activity (AC50) was 2.82 µM (active).
Consider `CCN(CC)c1ccc(C(=O)OCc2cc(=O)oc3cc(O)ccc23)cc1`, for which the AC50 was 0.355 µM (active).
With `CC1CCN(CC[C@@H]2CCCN2S(=O)(=O)c2cccc(O)c2)CC1`, the “activity, negative = inhibition” value is 15.1%.
Turning to `Cc1[nH]n(C(C)(C)C)c(=O)c1Sc1ccc(Cl)cc1`, the concentration at half-maximal activity (AC50) is 3.98 µM (active).
On the same count and under the same terms, the result for `CCOC(=O)c1ccc(Nc2nc(-c3cccnc3)nc3ccccc23)cc1` reads 3.55 µM (active).
Same read-out and setting: the result for `O=C1SC(c2ccccc2)=C/C1=C\N1CCCCC1` reads 2 µM (active); that for `O/N=C/c1cc(Cl)ccc1OCc1cccc2ccccc12`, 1.58 µM (active).
Still for that read-out and setting: as for `C/C(=N\NC(=O)c1ccc(Cl)cc1)c1cccc(NC(=O)C(C)C)c1`, the figure is 17.8 µM (active).
As to `CO[C@@H]1/C=C\O[C@@]2(C)Oc3c(C)c(O)c4c(c3C2=O)C(=N[C@H]2CC[C@H](O)O[C@@H]2C)C=C(NC(=O)/C(C)=C\C(=O)[C@@H]2C[C@@H]2[C@@H](O)[C@H](C)[C@@H](O)[C@H](C)[C@H](OC(C)=O)[C@@H]1C)C4=O`, the AC50 was 2.51 µM (active).
For the molecule `Cc1cccc(NC(=O)CSc2nc(COc3ccccc3)nc3ccccc23)c1C`, the concentration at half-maximal activity (AC50) was 2 µM (active).
In the case of `FC(F)(F)c1ccc(N2CCOCC2)c(Nc2nc3ccccc3n3cnnc23)c1`, the half-maximal activity concentration (AC50) was 3.55 µM (active).
On to `COc1ccc(N2CCN(C(=S)Nc3cc(C)cc(C)c3)CC2)cc1`, for which the “activity, negative = inhibition” value is -17.2%.
For the molecule `CCCCCCCCCCCCCCC[C@@H](O)[C@@H](N)CO`, the “activity, negative = inhibition” value was -34.9%.
Take `O=C1c2ccccc2C(=O)N1CC1c2ccccc2CCN1S(=O)(=O)c1ccccc1` (centres undefined): the concentration at half-maximal activity (AC50) was 2 µM (active).
In the case of `COC(=O)N1CCC[C@@]2(CCN(C(=O)Nc3cccc(F)c3)C2)C1`, the “activity, negative = inhibition” value is -41.5%.
On to `COC(=O)c1ccc2ccn(CC(=O)NC3CCCCC3)c2c1`, for which the concentration at half-maximal activity (AC50) is 1.58 µM (active).
Take `COc1ccc(-c2ccc(C(=S)N3CCN(C(C)=O)CC3)o2)cc1`: the AC50 was 15.8 µM (active).
With `Cc1oc(-c2ccccc2Cl)nc1CSCC(=O)NC1CC1`, the concentration at half-maximal activity (AC50) is 14.1 µM (active).
For `c1ccc2oc(C3=NCCN3)cc2c1`, the “activity, negative = inhibition” value is -37.9%.
Turning to `O=C(c1cnc(-c2ccccc2)s1)c1ccc(Cl)cc1Cl`, the AC50 was 2.24 µM (active).
Take `Clc1ccc(CSc2nccn2Cc2ccccc2)cc1`: the AC50 was 0.224 µM (active).
Still for that read-out and setting: the result for `Nc1nc(SC/C=C\c2ccccc2)c2[nH]cnc2n1` reads 1.58 µM (active).
In the case of `O=C(O)CCCCCNC(=O)c1ccccc1Br`, the “activity, negative = inhibition” value is -30.4%.
With `CC(=O)Nc1cccc(NC(=O)C2CCCN2C(=O)Nc2ccccc2C)c1` (centres undefined), the “activity, negative = inhibition” value was -15.2%.
With `CO[C@H]1COC(=O)[C@@H](CCSC)NC(=O)C/C=C\[C@@H](C)[C@H](OC)COC(=O)[C@@H](OCc2ccccc2)/C=C\[C@@H]1C`, the activity, negative = inhibition is -26% [at 11.4 µM].
The same measure, in the same setting: the result for `O=C(O)/C(=C\c1ccccc1)Cc1ccccc1` reads -14.2% [at 11.4 µM]; that for `Cc1onc(C(=O)/C=C/N(C)C)c1C(=O)Nc1nccs1`, -12.2%; that for `CN(C)c1ncc2nc(-c3ccc(F)cc3)c(=O)n(CCC#N)c2n1`, -22.4%.
Consider `O=C(Nc1ccc(Nc2ccc3c(c2)C(=O)c2ccccc2C3=O)c2c1C(=O)c1ccccc1C2=O)c1ccccc1`, for which the activity, negative = inhibition is -23.9% [at 11.4 µM].
Regarding `CN(Cc1ccco1)c1ncnc2ccc(-c3cccc(C#N)c3)cc12`, the concentration at half-maximal activity (AC50) was 6.31 µM (active).
In the case of `CC(C)CCOc1ccc(NC(=O)C2OC3OC(C)(C)OC3C3OC(C)(C)OC23)cc1` (centres undefined), the “activity, negative = inhibition” value is -23%.
On the same count and under the same terms, as for `N#CCCn1c(=O)cnc2cnc(Oc3ccccc3)nc21`, the figure is -18.7%.
Turning to `CCCNC(=O)OC[C@@H]1O[C@H](c2ccccc2)C=C[C@@H]1Oc1ccc(OC)cc1`, the activity, negative = inhibition was -44.8% [at 11.4 µM].
Turning to `CCc1ccc(N2C(=O)c3ccc4c5c(ccc(c35)C2=O)CC4)cc1`, the AC50 is 3.16 µM (active).
Turning to `O=C(O)c1cscc1Cc1cccs1`, the “activity, negative = inhibition” value is -1.48% [at 11.4 µM].
Turning to `c1ccc(-c2cccc(N3CCC4(CCNCC4)CC3)c2)cc1`, the “activity, negative = inhibition” value was -43%.
On the same count and under the same terms, the result for `COc1ncc2nc(-c3ccc(Cl)cc3)c(=O)n(-c3ccccc3)c2n1` reads -31.9%.
For `c1ccc(CSCCc2ccncc2)cc1`, the AC50 was 0.1 µM (active).
As for `O=C(Nc1ccccc1Cl)c1ccccc1Cl`, the AC50 was 20 µM (active).
As to `O=C(OCn1ncc(Cl)c(Cl)c1=O)c1cccc(C(F)(F)F)c1`, the AC50 is 2.24 µM (active).
For `O=C(c1cc(C(F)(F)F)cc(C(F)(F)F)c1)N1CCC2(CC1)CCN(c1ccccn1)CC2`, the “activity, negative = inhibition” value is -32.3%.
As to `C[C@H](O/N=C1/[C@H]2O[C@@H]2[C@@H](O)[C@H]2[C@H]1CCn1c(=O)n(-c3ccccc3)c(=O)n12)c1cn([C@H](CO)Cc2ccccc2)nn1`, the activity, negative = inhibition is 20% [at 11.4 µM] and 36.7% [at 11.4 µM].
Same read-out and setting: as for `O=C(O)c1nn(-c2ccccc2)nc1-c1nn(-c2ccccc2)nc1C(=O)O`, the figure is -16%.
`Cc1c(C)c2c(C)[nH]nc2oc1=O`: the AC50 was 17.8 µM (active).
On the same count and under the same terms, the result for `CCC(CC)c1nnc(NC(=O)c2cccc(S(=O)(=O)N3CCc4ccccc43)c2)s1` reads 7.94 µM (active); that for `CCCn1nc2cc(C(=O)NC3CCCc4ccccc43)ccc2c1OCC` (centres undefined), 28.2 µM (active).
On to `COc1ccc(CNc2ccnc(-c3ccc4c(c3)OCO4)n2)c(OC)c1`, for which the AC50 is 2.51 µM (active).
